# Source: PubChem BioAssay
# HP1b binding inh: blocks HP1-beta chromodomain binding to methylated histone tails. P83916. AlphaScreen HP1-beta / biotin-H3K9me3 peptide binding. Potency, µM (doses to about 114 µM), for inactives: top-dose activity change, negative = inhibition, most hits filed as inhibitors. 390,000 compounds, 0.56% hits; note: potency is the fitted concentration of half-maximal effect; nearly all actives have a fitted effect of over 70% in size
#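 Compound inhibition of the preformed complex between 50 nM HP1-beta and 50 nM biotinylated H3K9me3 peptide was read by AlphaScreen. Buffer was PBS pH 7.4 with 0.01% Tween-20. Incubations ran 30 min at room temperature, with 10 ug/mL donor/acceptor beads.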
# L3MBTL1 block: inhibitors of human L3MBTL1; AlphaScreen L3MBTL1–H3K9me1 peptide binding; 230,000 compounds, 0.66% hits; Potency, µM (series often up to 57.1 µM), for inactives: at the highest dose activity, negative = inhibition, actives largely listed as inhibitors; Q9Y468; AID 485360; note: potency is the fitted concentration of half-maximal effect; % is set by controls: 0 for no effect and ±100 for the full control effect; nearly all actives have a fitted effect of over 60% in size
#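 First, the protein-peptide complex forms for 30 min at room temperature (L3MBTL1 50 nM, biotinylated H3K9me1 peptide 75 nM). Next, compounds are pin-transferred and incubated 30 min. Finally, AlphaScreen beads are added and read after 30 min.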
# PI5P4K alpha inh: inhibitors of human PI5P4K alpha; AID 652105; P48426; 330,000 compounds, 1.2% hits; max response, %; PI5P4Kalpha enzyme, ADP-Glo luminescence, 60 min; hits give low values; active = max response of -50% or lower; inconclusive = between -30% and -50%; inactive = -30% or higher; note: value at the top dose of about 77 µM; % is set by controls: 0 for no effect and ±100 for the full control effect
#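 Human PI5P4Kalpha with substrate in 0.038 M HEPES pH 7.4, 0.28 mM EGTA, 0.1% CHAPS, 5% DMSO; reaction started with 5 microM ATP (final), 60 min at room temperature. ADP formed read by ADP-Glo luminescence.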
# BAZ2B block: BAZ2B (human) inhibition; Q9UIF8; AlphaScreen BAZ2B-H3K14Ac peptide displacement; Potency, µM (doses to about 114 µM), for inactives: at the highest dose activity change, negative = inhibition, actives largely listed as inhibitors; 360,000 compounds, 4.4% hits; AID 504333; note: potency is the fitted concentration of half-maximal effect; % is set by controls: 0 for no effect and ±100 for the full control effect; nearly all actives have a fitted effect of over 60% in size
#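 Complex of BAZ2B and biotin-H3K14Ac (50 nM apiece) forms over 30 min at RT, then faces library compounds up to 110 uM for another 30 min; AlphaScreen beads added, 20 min dark incubation, luminescence read.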
# G9a inh: inhibitors of human histone lysine methyltransferase G9a. G9a H3K9 monomethylation, AlphaScreen, 2 h. Potency, µM (series often up to 102 µM), for inactives: top-dose activity, negative = inhibition, most hits filed as inhibitors. 350,000 compounds, 8.8% hits. AID 504332; note: potency is the fitted concentration of half-maximal effect; % is set by controls: 0 for no effect and ±100 for the full control effect; nearly all actives have a fitted effect of over 75% in size
#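 AlphaScreen read-out: biotin-H3K9 peptide (500 nM) methylation by 20 nM enzyme with 20 uM SAM, 2 h at room temperature after 15 min compound preincubation; anti-monomethyl H3K9 antibody plus donor/acceptor beads, 10 min dark.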
# JMJD2A Tudor: blocks the human JMJD2A Tudor domain | O75164 | AlphaScreen JMJD2A-Tudor / H3K4me3 peptide binding | Potency, µM (doses to about 114 µM), for inactives: at the highest dose activity change, negative = inhibition, actives largely listed as inhibitors | 390,000 compounds, 4.4% hits; note: potency is the fitted concentration of half-maximal effect; % is set by controls: 0 for no effect and ±100 for the full control effect; nearly all actives have a fitted effect of over 50% in size
# Target sequence (O75164 whole entry, looked up, the tested form may be a part): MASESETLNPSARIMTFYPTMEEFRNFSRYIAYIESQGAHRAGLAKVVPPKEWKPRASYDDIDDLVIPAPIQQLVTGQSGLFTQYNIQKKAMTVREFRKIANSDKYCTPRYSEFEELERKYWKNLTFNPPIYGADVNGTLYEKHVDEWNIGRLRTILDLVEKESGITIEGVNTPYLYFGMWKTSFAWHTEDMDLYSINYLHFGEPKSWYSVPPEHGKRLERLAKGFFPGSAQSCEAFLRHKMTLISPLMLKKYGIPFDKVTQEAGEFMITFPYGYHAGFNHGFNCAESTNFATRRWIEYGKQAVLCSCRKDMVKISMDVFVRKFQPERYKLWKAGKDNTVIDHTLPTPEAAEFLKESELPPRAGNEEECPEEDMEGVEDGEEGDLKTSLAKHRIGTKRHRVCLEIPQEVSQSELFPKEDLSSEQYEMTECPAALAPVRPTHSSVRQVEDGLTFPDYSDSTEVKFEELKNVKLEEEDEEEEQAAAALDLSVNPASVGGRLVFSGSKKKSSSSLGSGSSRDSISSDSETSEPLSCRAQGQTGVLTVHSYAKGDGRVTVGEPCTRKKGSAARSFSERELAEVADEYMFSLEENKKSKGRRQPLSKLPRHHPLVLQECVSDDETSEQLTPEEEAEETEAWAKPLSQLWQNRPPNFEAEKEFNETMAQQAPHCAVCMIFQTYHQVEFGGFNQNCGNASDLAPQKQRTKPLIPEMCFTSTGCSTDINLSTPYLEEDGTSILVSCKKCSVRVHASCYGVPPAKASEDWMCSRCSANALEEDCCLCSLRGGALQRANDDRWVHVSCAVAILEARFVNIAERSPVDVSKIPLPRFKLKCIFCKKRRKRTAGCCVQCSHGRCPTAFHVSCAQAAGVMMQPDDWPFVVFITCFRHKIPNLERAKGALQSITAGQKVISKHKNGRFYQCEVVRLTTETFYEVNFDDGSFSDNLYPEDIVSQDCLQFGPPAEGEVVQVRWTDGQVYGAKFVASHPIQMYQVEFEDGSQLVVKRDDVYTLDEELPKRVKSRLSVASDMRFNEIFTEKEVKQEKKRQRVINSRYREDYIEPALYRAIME
# The depositor's hits bear a star; ? = inconclusive; / = no result given; [ ] = dose if it differs, or a comment. Most compounds without a hit are left out; they make up all but 11% or so of the library. Unless noted, calls come from the whole dose curve; as a rule, active = well fitted inhibition curve with a large enough effect; inconclusive = small, poorly fitted or top-dose-only effect; inactive = no such curve, though single readings can be large or run the other way.
SMILES,HP1b binding inh,L3MBTL1 block,PI5P4K alpha inh,BAZ2B block,G9a inh,JMJD2A Tudor
COc1ccc(-n2cc(C(=O)NCCc3cc(OC)ccc3OC)c3ccccc3c2=O)cc1,-6%,/,/,?,?,50µM*
CCCCCCCC1CC(/C(C)=N/NC(N)=O)OC1=O (stereo not drawn),6%,-5%,-14,2%,2%,40µM*
CC1CC(C)(C)NC(=S)N1CCC(=O)NCc1ccc(F)cc1 (stereo not drawn),20%,19%,0,-3%,40µM*,-7%
CN1C(=O)/C(=C/c2ccco2)SC1=Nc1ccc(N2CCOCC2)cc1,?,-1%,-9,7.9µM*,7.1µM*,-25%
COC(=O)c1c(N)sc(C(=O)N2CCOCC2)c1C,15%,/,1,-6%,0%[12.7 µM],-7%
CC(C)(C)c1ccc(Oc2nc3ccccn3c(=O)c2/C=C(\C#N)c2nc3ccccc3[nH]2)cc1,54%,/,/,2%,6%[59 µM],0%
N#Cc1c(/N=C/c2ccc(Br)s2)sc2c1CCC2,-23%,-8%,-25,-31%,?,-20%[57.1 µM]
Cc1ccc(Cl)c2sc(NC(=O)CS(=O)(=O)c3ccc(Cl)cc3)nc12,13%,/,/,-12%,-10%[59 µM],-18%
CN(C)c1ccc(O)c2c1CC1CC3[C@@H](N(C)C)C(=O)C(C(N)=O)C(=O)[C@]3(O)C(=O)C1C2=O (stereo partly drawn),16%,/,-8,/,/,8.9µM*
c1ccc(CCc2nn3c(Cn4cnc5ccccc54)nnc3s2)cc1,-33%,-2%,/,-24%,4µM*,?
Cc1cccc(C)c1OCC(=O)NC1CC1,21%,/,12,1%,60%,2%
O=C(NC(Cc1c[nH]c2ccccc12)C(=O)O)c1cccs1 (stereo not drawn),22%,10%,-9,-15%,11%,3%[57.1 µM]
O=C(COC(=O)CNC(=O)c1ccccc1)Nc1nnc(-c2ccccc2)o1,51%,12%,2,?,45µM*,?
Cc1cccc(NC(=O)N2CCN(C(=O)c3nsc4ccccc34)CC2)c1C,13%[57 µM],/,/,4%,6%[59 µM],-16%
Cc1cccc(NC(=S)NNC(=O)c2ccccc2OC(F)F)c1,8%,/,-2,12%,?,-23%
Cc1cc(=O)[nH]c(SCC(=O)Nc2ncc(S(=O)(=O)c3ccc([N+](=O)[O-])cc3)s2)n1,?,/,-16,-13%,45µM*,-25%
COc1cccc(-c2nc(CS(=O)CC(=O)NCCCOC(C)C)c(C)o2)c1 (stereo not drawn),52%,3%,11,10%,45µM*,-12%
Cc1ccc(NC(=O)C(C)N2CCCc3ccccc32)cc1S(=O)(=O)N1CCOCC1 (stereo not drawn),/,/,-5,/,/,/
CCC(C)NC(=O)c1ccc2c(c1)S(=O)(=O)c1ccccc1C2=O (stereo not drawn),22%,/,-4,-34%,20µM*,-13%
Cc1c(CC(=O)NCCc2ccc(Cl)cc2)c(=O)oc2c(C)c3occ(C(C)(C)C)c3cc12,39%,/,/,-14%,-2%[59 µM],-3%
OCCOCCn1c(C(CO)Nc2nc(-c3cccc(Br)c3)cs2)nc2ccccc21 (stereo not drawn),-20%,/,-3,/,/,?
CCCCNC(=O)Cn1c(SCc2cccc(C)c2)nc2ccncc21,24%[57 µM],/,/,/,/,0%[57.1 µM]
COc1ccc(NC(C)=O)cc1NC(C)C(=O)Nc1ccc(F)c(F)c1F (stereo not drawn),36%,/,-3,-11%,50µM*,-17%
COc1ccc(Nc2ncnc3c2cnn3C)c(OC)c1,29%,/,/,1%,0%[59 µM],-21%
O=C(Oc1c(Cl)cc(Cl)c2cccnc12)c1cccc([N+](=O)[O-])c1,-18%,?,-1,28µM*,?,?
SMILES,HP1b binding inh,L3MBTL1 block,PI5P4K alpha inh,BAZ2B block,G9a inh,JMJD2A Tudor
CCc1ccccc1NC(=O)[C@H](Cc1ccccc1)N1Cc2ccccc2C1=O,57%,/,/,-15%,6%[59 µM],-1%
COC(=O)c1cnc(N2CCN(c3ccccc3F)CC2)c2ccccc12,117%[57 µM],/,/,37%,78%[59 µM],90%
COc1ccc(-c2cc(C(F)(F)F)nc(SCC(=O)Nc3ccc(C(C)=O)cc3)n2)cc1,12%,/,/,-5%,-4%[59 µM],-8%
COCCCn1c(SCC(=O)Nc2ccc(OC)cc2)nc2c(sc3ccccc32)c1=O,10%,/,/,-1%,-6%[59 µM],1%
COc1cc2nc(N(C)C)nc(N)c2cc1OC,15%,0%,5,-17%,45µM*,-18%
c1ccc(-c2ccc3c(c2)c2c4n3CCN=C4CCC2)cc1,-23%,-7%,/,?,20µM*,56µM*
CSc1cc2c(s1)c1cnn(Cc3cccc(O)c3)c(=O)c1n2C,/,/,/,/,/,-31%
O=C(/C=C/c1ccccc1)NNc1ccc(Cl)cc1,30%,13%,-9,?,8.9µM*,1%
COc1cc(/C=N/NC(=O)/C(=C/c2ccccc2)CCO)ccc1O,19%,0%,1,-3%,25%[59 µM],-11%
COc1cccc(C2/C(=C(/O)c3ccc(C)cc3)C(=O)C(=O)N2Cc2ccco2)c1 (stereo not drawn),27%,5%,2,-37%,-12%[59 µM],-6%
Cc1ccccc1NC(=O)CCNS(=O)(=O)c1ccc2c(c1)CCC(=O)N2,35%,/,-3,-1%,10%,-4%
COc1ccc(-c2nc3c(C#N)c[nH]n3c2NC2CCCCC2)cc1,3%,/,/,2%,-27%[59 µM],-21%
O=C(NC(=S)Nc1nc(-c2ccccc2)cs1)c1cccnc1,-6%,/,-28,-23%,2.5µM*,-17%
O=C1CCCCCN1C(=O)c1ccccc1,13%,/,0,/,/,-17%
O=C(N/N=C/C=C/c1ccco1)c1cnccn1,7%,7.1µM*,-2,14%,45µM*,50µM*
CCOc1cc(/C=C(\C#N)C(=O)Nc2ccc(C)cc2)ccc1OCc1cc(=O)n2nc(CC)sc2n1,15%,/,/,1%,-6%[59 µM],-20%
CCCC(=O)Nc1nc(C)c(C(C)=O)s1,36%,-7%,-5,-16%,19%,4%
